Data taken from PubChem BioAssay (EPA / NIEHS).
Where “and” joins values, the source holds several entries; their conditions need not be identical. Identical values can stand only once. Inconclusive results are not listed. The source holds several records for some structures; these can differ, active in one and inactive in another. Calls of active or inactive are those of the source. Rule for the calls, unless noted: active = hit-call score of the fitted dose curve at least 0.9, where 1 is the maximum; inactive = score below 0.9.

Legend:
[1] = read-out: Monokine induced gamma interferon (MIG), CXCL9 (gene 4283); assay: BSK_SAg_MIG: BioMAP Diversity Plus: SAg Assay for Monokine induced gamma interferon (MIG) Biomarker Activity (AID 2283092); conditions: primary human HUVEC with PBMC; actives raise or lower the signal
Method in brief: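 HUVEC plus human PBMC co-culture, chemicals dosed and MIG (CXCL9) quantified by ELISA at 24 h. Bidirectional curve fitting against DMSO as negative control and baseline, so both gain and loss of signal count as activity.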

[2] = BSK_SAg_PBMCCytotoxicity: PBMC Cytotoxicity Assessment in the BioMAP Diversity Plus: SAg Assay (AID 2283093); conditions: primary human HUVEC with PBMC;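 note: PBMC viability measured as Alamar Blue reduction fluorescence at 546/580 nm; fitted both ways against DMSO so a hit may be loss or gain of signal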;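 for AC50: PBMC superantigen activated with SEB plus TSST-1 one hour after compound addition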
Method in brief: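 Human umbilical vein endothelial cells co-cultured with PBMC; PBMC (75,000/well) pre-treated with compound 1 h, then activated with SEB and TSST-1 (20 ng/mL final each) for 90 h. Alamar Blue added 6 h, fluorescence 546/580 nm; bidirectional fit versus DMSO.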

[3] = read-out: Interleukin-8 (IL8), CXCL8 (gene 3576); assay: BSK_SAg_IL8: BioMAP Diversity Plus: SAg Assay for Interleukin-8 (IL8) Biomarker Activity (AID 2283094); conditions: primary human HUVEC with PBMC; actives raise or lower the signal
Method in brief: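 Human umbilical vein endothelial cells co-cultured with PBMC, stimulated with superantigen; IL-8 measured by ELISA 24 h after chemical dosing. Bidirectional fitting versus DMSO; SRB staining in parallel cultures tracks cytotoxicity.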

[4] = BSK_SAg_Proliferation: Cell Proliferation Assessment in the BioMAP Diversity Plus: SAg Assay (AID 2283095); conditions: primary human HUVEC with PBMC
Method in brief: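 Human umbilical vein endothelial cells co-cultured with PBMC; sulforhodamine B total-protein staining (0.1% SRB after 10% TCA fixation, absorbance 560 nm) at 96 h in sub-confluent culture. Fitted bidirectionally against DMSO.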

[5] = BSK_SAg_SRB: Viability Assessment in the BioMAP Diversity Plus: SAg Assay (AID 2283096); conditions: primary human HUVEC with PBMC;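 note: cells read one day after compound addition; hits may be either gain or loss of signal compared with DMSO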
Method in brief: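 Endothelial/PBMC primary human co-culture; compound 24 h; fix 10% TCA, stain 0.1% SRB, A560; protein content as cytotoxicity proxy; bidirectional curve fit, DMSO = baseline.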

[6] = molecular target: human CYP1A2, CYP1A2 (gene 1544) (UniProt P05177); assay: NVS_ADME_hCYP1A2: NovaScreen (NVS) CYP450-related Enzyme Activity (ADME) Assay for human CYP1A2 (AID 2283102; active = hit-call score of the fitted dose curve at least 0.9, where 1 is the maximum;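 for AC50: potency for inhibition since loss of fluorescence marks reduced CYP1A2 activity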)
Method in brief: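 Enzyme activity of insect-cell-expressed human CYP1A2 measured by fluorescence 0.5 h after compound addition, relative to acetonitrile. Compounds first tested in duplicate at 10 uM, actives followed up in concentration series.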

[7] = molecular target: rat CYP2A1, Cyp2a1 (gene 24894) (UniProt P11711); assay: NVS_ADME_rCYP2A1: NovaScreen (NVS) CYP450-related Enzyme Activity (ADME) Assay for rat CYP2A1 (AID 2283114)
Method in brief: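 Recombinant rat CYP2A1, cell-free, fluorogenic substrate turnover read by fluorescence intensity 0.75 h after dosing. Primary screen at 10 uM in duplicate; actives rerun as concentration-response up to 20 uM; loss of signal versus acetonitrile control.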

[8] = molecular target: Cytochrome P450 2C19 (Homo sapiens) (UniProt P33261); assay: NVS_ADME_hCYP2C19: NovaScreen (NVS) CYP450-related Enzyme Activity (ADME) Assay for human CYP2C19 (AID 2283113; active = hit-call score of the fitted dose curve at least 0.9, where 1 is the maximum;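 for AC50: potency for inhibition seen as loss of fluorescent signal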)
Method in brief: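 Compounds first screened in duplicate at 10 uM, then confirmed in concentration series. Insect-cell-expressed human CYP2C19 turned over a fluorogenic substrate, and fluorescence was read after 1 h. Inhibition taken as signal loss relative to acetonitrile.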

[9] = molecular target: rat CYP2A2, Cyp2a2 (gene 24895) (UniProt P15149); assay: NVS_ADME_rCYP2A2: NovaScreen (NVS) CYP450-related Enzyme Activity (ADME) Assay for rat CYP2A2 (AID 2283116; active = hit-call score of the fitted dose curve at least 0.9, where 1 is the maximum)
Method in brief: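 Cell-free recombinant rat CYP2A2 activity with fluorogenic substrate, fluorescence read 0.2 h after dosing. Chemicals screened at 10 uM in duplicate, hits then run in concentration-response up to 20 uM; signal loss versus acetonitrile baseline.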

[10] = molecular target: human CYP1A1, CYP1A1 (gene 1543) (UniProt P04798); assay: NVS_ADME_hCYP1A1: NovaScreen (NVS) CYP450-related Enzyme Activity (ADME) Assay for human CYP1A1 (AID 2283100; active = hit-call score of the fitted dose curve at least 0.9, where 1 is the maximum)
Method in brief: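 Chemicals were first tested in duplicate at 10 uM, and those passing a 30% inhibition threshold were rerun as concentration series topping at 20 uM. Fluorescence read-out of recombinant enzyme turnover after 1 h, relative to acetonitrile.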

[11] = molecular target: Cytochrome P450 3A4 (Homo sapiens) (UniProt P08684); assay: NVS_ADME_hCYP3A4: NovaScreen (NVS) CYP450-related Enzyme Activity (ADME) Assay for human CYP3A4 (AID 2283110; active = hit-call score of the fitted dose curve at least 0.9, where 1 is the maximum)
Method in brief: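 Cell-free assay using insect-cell-expressed human CYP3A4 with a fluorogenic substrate; fluorescence intensity was read 0.33 hour after dosing. Loss of signal relative to acetonitrile vehicle indicated inhibition. Primary single-concentration screen at 10 uM, in duplicate, then concentration series.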

[12] = molecular target: rat CYP2C13, Cyp2c13 (gene 171521) (UniProt P20814); assay: NVS_ADME_rCYP2C13: NovaScreen (NVS) CYP450-related Enzyme Activity (ADME) Assay for rat CYP2C13 (AID 2283121; active = hit-call score of the fitted dose curve at least 0.9, where 1 is the maximum)
Method in brief: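 Recombinant rat CYP2C13 with fluorogenic substrate, 0.75 h cell-free incubation; primary screen in duplicate at 10 uM, actives followed in concentration series. Fluorescence loss relative to acetonitrile control indicates inhibition.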

[13] = molecular target: human CYP2C9, CYP2C9 (gene 1559) (UniProt P11712); assay: NVS_ADME_hCYP2C9: NovaScreen (NVS) CYP450-related Enzyme Activity (ADME) Assay for human CYP2C9 (AID 2283108; active = hit-call score of the fitted dose curve at least 0.9, where 1 is the maximum)
Method in brief: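 Cell-free assay of recombinant human CYP2C9 produced in Sf9 cells, with enzyme activity read by fluorescence intensity 0.75 h after compound addition. Loss of signal versus an acetonitrile negative control indicates inhibition. Primary screen used 10 uM in duplicate; actives were retested in concentration series.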

[14] = molecular target: rat CYP2C11, Cyp2c11 (gene 29277) (UniProt P08683); assay: NVS_ADME_rCYP2C11: NovaScreen (NVS) CYP450-related Enzyme Activity (ADME) Assay for rat CYP2C11 (AID 2283118; active = hit-call score of the fitted dose curve at least 0.9, where 1 is the maximum)
Method in brief: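 Cell-free recombinant rat enzyme with fluorescent substrate; readout 0.33 h after dosing, loss of signal versus acetonitrile control. Initial duplicate single-point at 10 uM; actives rerun in concentration series.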

[15] = molecular target: human CYP19A1, CYP19A1 (gene 1588) (UniProt P11511); assay: NVS_ADME_hCYP19A1: NovaScreen (NVS) CYP450-related Enzyme Activity (ADME) Assay for human CYP19A1 (AID 2283098; active = hit-call score of the fitted dose curve at least 0.9, where 1 is the maximum)
Method in brief: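 Cell-free enzyme assay with recombinant protein and a specific fluorogenic substrate, read by fluorescence intensity 0.5 h after dosing. Primary screen ran in duplicate at 10 uM; actives were retested in concentration series. Loss of signal versus acetonitrile baseline.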

Measured: AC50

Chain of rat CYP2C11, Cyp2c11 (gene 29277) (P08683 whole entry, looked up): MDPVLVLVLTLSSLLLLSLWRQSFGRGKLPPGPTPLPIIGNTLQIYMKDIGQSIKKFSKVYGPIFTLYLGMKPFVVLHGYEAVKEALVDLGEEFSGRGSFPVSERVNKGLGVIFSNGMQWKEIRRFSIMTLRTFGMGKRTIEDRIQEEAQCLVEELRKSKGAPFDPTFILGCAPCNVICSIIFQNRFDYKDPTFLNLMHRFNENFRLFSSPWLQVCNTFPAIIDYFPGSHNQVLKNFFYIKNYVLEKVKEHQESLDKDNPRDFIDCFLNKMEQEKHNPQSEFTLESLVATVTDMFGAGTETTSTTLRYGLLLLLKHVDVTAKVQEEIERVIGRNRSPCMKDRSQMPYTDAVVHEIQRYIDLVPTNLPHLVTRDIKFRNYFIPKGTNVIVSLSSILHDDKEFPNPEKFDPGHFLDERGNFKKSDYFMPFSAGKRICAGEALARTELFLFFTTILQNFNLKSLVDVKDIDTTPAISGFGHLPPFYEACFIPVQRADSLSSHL
Chain of Cytochrome P450 3A4 (Homo sapiens) (P08684 whole entry, looked up): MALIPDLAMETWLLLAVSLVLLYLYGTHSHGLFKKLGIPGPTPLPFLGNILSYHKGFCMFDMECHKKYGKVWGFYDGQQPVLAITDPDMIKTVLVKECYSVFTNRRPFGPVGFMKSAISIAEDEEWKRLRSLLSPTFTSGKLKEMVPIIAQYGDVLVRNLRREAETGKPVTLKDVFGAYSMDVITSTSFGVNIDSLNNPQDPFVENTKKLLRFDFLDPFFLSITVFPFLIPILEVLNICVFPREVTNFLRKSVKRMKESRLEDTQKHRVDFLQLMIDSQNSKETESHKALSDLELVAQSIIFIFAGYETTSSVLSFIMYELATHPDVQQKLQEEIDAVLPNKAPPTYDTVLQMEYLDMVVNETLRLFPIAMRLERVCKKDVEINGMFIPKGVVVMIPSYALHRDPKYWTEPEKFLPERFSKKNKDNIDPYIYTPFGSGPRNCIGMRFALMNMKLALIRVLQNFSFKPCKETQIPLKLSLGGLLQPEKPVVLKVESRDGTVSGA
Chain of rat CYP2A2, Cyp2a2 (gene 24895) (P15149 whole entry, looked up): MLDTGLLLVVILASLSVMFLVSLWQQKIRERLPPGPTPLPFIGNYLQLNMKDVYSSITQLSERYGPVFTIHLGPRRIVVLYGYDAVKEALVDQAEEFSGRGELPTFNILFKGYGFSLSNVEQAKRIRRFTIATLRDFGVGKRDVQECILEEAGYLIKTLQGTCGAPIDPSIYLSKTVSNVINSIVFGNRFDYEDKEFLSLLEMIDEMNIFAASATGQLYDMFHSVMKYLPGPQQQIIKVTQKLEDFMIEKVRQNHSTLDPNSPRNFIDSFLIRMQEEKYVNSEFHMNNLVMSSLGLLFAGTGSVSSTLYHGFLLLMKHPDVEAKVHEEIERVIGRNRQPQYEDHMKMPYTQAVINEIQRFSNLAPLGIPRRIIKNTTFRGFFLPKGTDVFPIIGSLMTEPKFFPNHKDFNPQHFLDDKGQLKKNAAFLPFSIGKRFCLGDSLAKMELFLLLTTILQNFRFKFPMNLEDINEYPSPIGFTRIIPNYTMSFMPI
Chain of human CYP1A2, CYP1A2 (gene 1544) (P05177 whole entry, looked up): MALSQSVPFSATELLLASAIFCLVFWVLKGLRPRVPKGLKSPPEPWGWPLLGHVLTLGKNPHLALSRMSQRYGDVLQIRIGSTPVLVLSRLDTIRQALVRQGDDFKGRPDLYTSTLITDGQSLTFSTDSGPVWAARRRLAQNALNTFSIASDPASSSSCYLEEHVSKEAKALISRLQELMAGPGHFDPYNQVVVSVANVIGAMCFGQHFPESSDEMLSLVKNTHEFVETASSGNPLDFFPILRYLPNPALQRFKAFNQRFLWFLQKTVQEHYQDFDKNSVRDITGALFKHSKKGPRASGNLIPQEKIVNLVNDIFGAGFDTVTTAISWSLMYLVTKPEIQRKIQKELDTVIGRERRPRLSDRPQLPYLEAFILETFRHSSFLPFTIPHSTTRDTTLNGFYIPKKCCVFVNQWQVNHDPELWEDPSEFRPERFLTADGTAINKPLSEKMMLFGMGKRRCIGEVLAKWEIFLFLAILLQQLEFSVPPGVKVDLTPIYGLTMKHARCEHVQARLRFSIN
Chain of human CYP19A1, CYP19A1 (gene 1588) (P11511 whole entry, looked up): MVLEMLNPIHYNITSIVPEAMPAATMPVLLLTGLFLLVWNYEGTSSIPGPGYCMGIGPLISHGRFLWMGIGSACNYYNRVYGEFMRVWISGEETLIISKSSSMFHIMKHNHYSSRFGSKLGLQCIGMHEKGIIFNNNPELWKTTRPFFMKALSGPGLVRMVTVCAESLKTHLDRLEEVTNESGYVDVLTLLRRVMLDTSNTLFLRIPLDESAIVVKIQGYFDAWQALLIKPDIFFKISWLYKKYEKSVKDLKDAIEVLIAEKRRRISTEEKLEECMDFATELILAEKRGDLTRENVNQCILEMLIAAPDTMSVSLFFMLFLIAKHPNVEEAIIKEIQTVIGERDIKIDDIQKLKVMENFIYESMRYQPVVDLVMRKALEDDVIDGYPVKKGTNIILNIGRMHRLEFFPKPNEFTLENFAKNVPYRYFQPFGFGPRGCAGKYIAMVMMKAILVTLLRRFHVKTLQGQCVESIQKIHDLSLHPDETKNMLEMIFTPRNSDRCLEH
Chain of human CYP2C9, CYP2C9 (gene 1559) (P11712 whole entry, looked up): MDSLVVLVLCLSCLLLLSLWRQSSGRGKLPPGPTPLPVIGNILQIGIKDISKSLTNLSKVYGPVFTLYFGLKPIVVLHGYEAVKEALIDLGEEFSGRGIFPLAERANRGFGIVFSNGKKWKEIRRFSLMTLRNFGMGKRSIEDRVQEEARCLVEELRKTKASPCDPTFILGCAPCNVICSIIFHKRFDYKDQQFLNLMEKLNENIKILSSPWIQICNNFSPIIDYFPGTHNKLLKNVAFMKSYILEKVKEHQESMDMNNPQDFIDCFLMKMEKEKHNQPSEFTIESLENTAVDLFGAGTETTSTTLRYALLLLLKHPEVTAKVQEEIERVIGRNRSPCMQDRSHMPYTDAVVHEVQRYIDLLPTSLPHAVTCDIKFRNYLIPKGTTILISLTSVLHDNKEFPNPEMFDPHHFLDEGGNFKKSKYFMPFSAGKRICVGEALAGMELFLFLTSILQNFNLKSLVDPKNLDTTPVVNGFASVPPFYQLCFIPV
Chain of rat CYP2C13, Cyp2c13 (gene 171521) (P20814 whole entry, looked up): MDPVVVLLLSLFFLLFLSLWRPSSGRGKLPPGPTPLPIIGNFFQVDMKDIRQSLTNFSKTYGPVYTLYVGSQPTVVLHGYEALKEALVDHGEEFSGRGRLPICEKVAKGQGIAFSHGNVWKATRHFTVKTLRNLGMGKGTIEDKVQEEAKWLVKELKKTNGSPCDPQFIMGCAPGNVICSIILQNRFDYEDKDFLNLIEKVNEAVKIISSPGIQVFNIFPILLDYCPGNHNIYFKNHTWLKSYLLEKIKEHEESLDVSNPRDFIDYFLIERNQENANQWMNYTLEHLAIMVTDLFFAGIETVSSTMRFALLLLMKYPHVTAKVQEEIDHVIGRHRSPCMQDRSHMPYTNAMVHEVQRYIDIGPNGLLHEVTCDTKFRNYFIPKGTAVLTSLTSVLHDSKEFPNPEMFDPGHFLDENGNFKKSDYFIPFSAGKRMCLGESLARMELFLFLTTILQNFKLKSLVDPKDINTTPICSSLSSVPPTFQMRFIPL
Chain of rat CYP2A1, Cyp2a1 (gene 24894) (P11711 whole entry, looked up): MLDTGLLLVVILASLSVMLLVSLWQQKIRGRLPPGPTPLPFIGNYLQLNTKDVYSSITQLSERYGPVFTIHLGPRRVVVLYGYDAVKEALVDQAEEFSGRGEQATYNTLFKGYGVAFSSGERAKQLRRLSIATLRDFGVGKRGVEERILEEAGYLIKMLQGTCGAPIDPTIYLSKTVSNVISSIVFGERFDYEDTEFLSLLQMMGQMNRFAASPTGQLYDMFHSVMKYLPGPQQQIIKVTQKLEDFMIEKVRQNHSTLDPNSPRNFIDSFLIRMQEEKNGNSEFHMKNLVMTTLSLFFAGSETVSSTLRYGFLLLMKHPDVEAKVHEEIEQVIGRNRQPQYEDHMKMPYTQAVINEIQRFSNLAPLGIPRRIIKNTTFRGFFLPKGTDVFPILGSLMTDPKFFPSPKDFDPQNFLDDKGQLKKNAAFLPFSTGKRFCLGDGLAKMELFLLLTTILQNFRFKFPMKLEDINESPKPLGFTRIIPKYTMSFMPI
Chain of human CYP1A1, CYP1A1 (gene 1543) (P04798 whole entry, looked up): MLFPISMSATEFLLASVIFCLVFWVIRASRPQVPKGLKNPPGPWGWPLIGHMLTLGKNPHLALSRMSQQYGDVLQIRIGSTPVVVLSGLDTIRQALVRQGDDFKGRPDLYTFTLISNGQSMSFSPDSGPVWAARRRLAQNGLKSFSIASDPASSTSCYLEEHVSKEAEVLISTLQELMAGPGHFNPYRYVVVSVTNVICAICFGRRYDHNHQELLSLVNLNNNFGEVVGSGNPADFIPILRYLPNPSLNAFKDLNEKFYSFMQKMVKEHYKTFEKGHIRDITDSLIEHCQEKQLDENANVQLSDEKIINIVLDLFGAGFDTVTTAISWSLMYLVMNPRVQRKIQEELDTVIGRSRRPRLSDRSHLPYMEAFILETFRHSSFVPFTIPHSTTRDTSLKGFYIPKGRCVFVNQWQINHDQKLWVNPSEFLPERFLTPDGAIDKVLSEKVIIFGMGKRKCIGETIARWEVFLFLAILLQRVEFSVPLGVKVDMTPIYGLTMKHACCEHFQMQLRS

COC(=O)c1ccccc1S(=O)(=O)NC(=O)Nc1nc(OC(F)F)cc(OC(F)F)n1
inactive: [1] | [2] | [3] | [4] | [5]
active: [6] 5.43 µM

CN(C)C(=O)Nc1ccc(Cl)c(Cl)c1
inactive: [1] | [2] | [3] | [4] | [5]
active: [6] 1.63 µM | [7] 0.316 µM

CCOC(=O)[C@H](C)Oc1ccc(Oc2nc3ccc(Cl)cc3o2)cc1
inactive: [1] | [2] | [3] | [4] | [5] | [6] | [8]
active: [9] 10 µM

CC(C)CCCCCCc1ccc(O)cc1
active: [1] 9.25 µM | [2] 6.38 µM | [3] 6.55 µM | [4] 5.59 µM | [5] 13.1 µM | [10] 10.7 µM | [8] 2.75 µM

CC1(C)C(C=C(Cl)Cl)C1C(=O)OCc1cccc(Oc2ccccc2)c1 (stereo not given)
inactive: [1] | [2] | [3] | [8]
active: [4] 14.8 µM | [5] 5.14 µM

CCC(O)=C1C(=O)CC(C(=O)O)CC1=O (stereo not given)
inactive: [1] | [2] | [3] | [4] | [5] | [11]

Cc1nn(C)c(Oc2ccccc2)c1C=NOCc1ccc(C(=O)OC(C)(C)C)cc1
inactive: [2] | [9] | [12]
active: [1] 19 µM | [3] 3.97 µM | [4] 8.08 µM | [5] 20 µM | [8] 3.32 µM

CC(C)(C)[C@@H](O)[C@@H](Cc1ccc(Cl)cc1)n1cncn1
inactive: [1] | [5]
active: [2] 3.76 µM | [3] 7.99 µM | [4] 12.6 µM | [13] 6.81 µM | [11] 2.68 µM | [8] 0.172 µM | [7] 1.7 µM | [9] 0.0348 µM | [14] 2.05 µM | [12] 0.37 µM

CCCCOC(=O)C(C)Oc1ccc(Oc2ccc(C(F)(F)F)cn2)cc1 (stereo not given)
active: [9] 1.17 µM
inactive: [1] | [2] | [3] | [4] | [5] | [8]

CCCCC(CC)COC(=O)c1ccccc1C(=O)O (stereo not given)
active: [13] 5.35 µM | [8] 7.13 µM
inactive: [1] | [2] | [3] | [4] | [5]

CCCOC(=O)c1ccc(C(=O)OCCC)nc1
inactive: [1] | [2] | [3] | [4] | [5] | [15]
active: [8] 6.74 µM

CCCCCCC(C)OC(=O)COc1nc(F)c(Cl)c(N)c1Cl (stereo not given)
active: [1] 38.5 µM | [2] 12.3 µM | [3] 29.1 µM | [4] 9.53 µM | [5] 34.9 µM | [11] 7.6 µM | [8] 4.62 µM
inactive: [6] | [13] | [9]

CCNc1nc(N)nc(Cl)n1
inactive: [1] | [2] | [3] | [4] | [5] | [9]

COC(=O)c1c(Cl)nn(C)c1S(=O)(=O)NC(=O)Nc1nc(OC)cc(OC)n1
inactive: [1] | [2] | [3] | [4] | [5]
active: [13] 2.89 µM

CC(=O)[C@H]1CC[C@H]2[C@@H]3CCC4=CC(=O)CC[C@]4(C)[C@H]3CC[C@]12C
inactive: [1] | [3] | [15] | [13]
active: [2] 9.94 µM | [4] 28.8 µM | [5] 4.21 µM | [13] 7.34 µM | [11] 5.46 µM and 2.77 µM | [8] 2.46 µM and 4.48 µM and 6.21 µM | [9] 3.07 µM and 7.82 µM and 6.94 µM | [14] 3.08 µM and 6.76 µM
